Results as given in PubChem BioAssay (Tox21).
Results filed as inconclusive are left out. Values without a mark were called inactive. Calls follow the shape of the full dose curve.

Assay: qHTS assay to identify small molecule agonists of the AP-1 signaling pathway - cell viability counter screen (AID 1159525); also: nearly all actives have a fitted effect of over 55% in size
Conditions: ME-180 (cervical carcinoma) AP-1-bla cells viability, ATP luminescence, 5 h; series mostly up to 76.8 µM; viability change, negative = cytotoxic: at the top concentration
Text: National Center for Advancing Translational Sciences [NCATS]
NIH Chemical Genomics Center [NCGC]
U.S. Environmental Protection Agency [EPA]
National Institutes of Environmental Health Sciences [NIEHS]
National Toxicology Program [NTP]
U.S. Food and Drug Administration [FDA]
Activator protein-1 (AP-1), a transcription factor, plays an important role in tumor genesis by regulating genes involved in cell proliferation, differentiation, apoptosis, and angiogenesis. AP-1 activity is induced by a complex network of signaling pathways that involves extracellular signals, such as growth factors. The AP-1 protein complex formed from c-Fos and c-Jun binding to the AP-1 response element results in transcriptional activation of genes containing such elements within their promoter.
Low molecular weight molecules have been discovered and developed to modulate various components of these signaling pathways, for example, MAP kinase inhibitors. However, many points of pathway modulation remain untested due to the lack of chemical probes making this signaling locus of general interest.
Using a beta-lactamase reporter-gene under control of the AP-1 response element, a cell-based assay [CellSensor(TM) AP-1-bla ME-180 developed by Invitrogen Corp.] was used to measure EGF-induced signaling. The Tox21 10K library compounds were measured for their ability to positively modulate the action of EC50 EGF on reporter gene activity. Compounds were screened in a 15-pt titration series in 1536-well format. The cytotoxicity of the Tox21 compound library against this cell line was tested in parallel by measuring the intra cellular ATP content in the same wells.
Tox21 Assay Protocol Summary:
2500 cells/5uL in Opti-MEM medium containing 0.5% dialyzed FBS, 0.1 mM NEAA, 1 mM sodium pyruvate and 10 mM HEPES was dispensed into 1536-well black wall/clear bottom plates using a Multidrop dispenser and cells were cultured at 37 degrees Celsius overnight. Next day 23 nL of compounds dissolved in DMSO, positive controls or DMSO were delivered to each well using a pin tool. The plates were incubated at 37 degrees Celsius for 5 hours. 1 uL of LiveBLAzerTM B/G FRET substrate (Solution A+B+C+D) was added to each well using a Flying Reagent Dispenser. After incubated at room temperature for 2.5 hours the plates were measured on an EnVision plate reader at Excitation 405nm, Emission1=460nm and Emission 2=530nm. The %Activity was determined from the ratio of 460nm/530nm.
After the plates were read for Beta-Lactamase assay on Envision; 3 ul Cell Titer Glo (Promega) was added to measure the cytotoxicity and the plates were then incubated at RT in dark for 30 min. The luminescence was read on ViewLux (Perkin Elmer, Shelton, CT) using 6 sec exposure. ViewLux data was expressed as relative luminescence units.
For primary data analysis, raw plate reads for each titration point were first normalized relative to […] EGF control (100%) and DMSO only wells (basal, 0%).
For primary data analysis for viability assay, raw plate reads for each titration point were first normalized Tetra n-octyl ammonium bromide control (-100%) and DMSO (control, 100%).
For `C=CCOCC(O)CS(=O)(=O)O` (stereo not given), the “viability change, negative = cytotoxic” value was 0.0785%.
In the case of `OC/C=C/c1ccccc1`, the “viability change, negative = cytotoxic” value is reported as 3.64%.
In the case of `C1CCCCCCCCCCC1`, the viability change, negative = cytotoxic is reported as 0.327% [at 15.8 µM].
For `Nc1[nH]c(=O)ncc1F`, the “viability change, negative = cytotoxic” value was -2.13% [at 35.3 µM].
In the case of `CC(C)CCCC(C)CCCC(C)CCCCC(C)CCCC(C)CCCC(C)C` (stereo not given), the “viability change, negative = cytotoxic” value is reported as -3.05% [at 35.3 µM].
For `O=c1[nH]c(=O)n([C@H]2O[C@H](CO)[C@@H](O)[C@@H]2O)cc1/C=C\Br`, the “viability change, negative = cytotoxic” value was 7.12% [at 35.3 µM].
For `NCCN1CCNC1=O`, the “viability change, negative = cytotoxic” value was 3.14%.
With `N#CCc1ccccc1[N+](=O)[O-]` the “viability change, negative = cytotoxic” value was 4.87%.
In the case of `CCC(=O)Nc1cccc(N)c1`, the “viability change, negative = cytotoxic” value is reported as 2.71%.
For `O=Cc1ccccc1[N+](=O)[O-]`, the “viability change, negative = cytotoxic” value was -0.0104%.
In the case of `O=C(O)C1CCC1`, the “viability change, negative = cytotoxic” value is reported as 7.27% [at 35.3 µM].
With `COc1ccc2cc(C=O)ccc2c1` the “viability change, negative = cytotoxic” value was 7.96% [at 35.3 µM].
With `CCOC(=O)Nc1ccc2c(c1)N(C(=O)CCN1CCOCC1)c1ccccc1S2` the “viability change, negative = cytotoxic” value was -0.225% [at 35.3 µM].
With `CC(C)CCCCCCN` the “viability change, negative = cytotoxic” value was -2.37%.
With `Cn1ccc2cc3c(cc21)CCN3C(=O)Nc1cccnc1` the viability change, negative = cytotoxic was 0.227% [at 15.8 µM].
For `CCCCC=O`, the “viability change, negative = cytotoxic” value was 1.99%.
In the case of `NS(=O)(=O)c1cc2c(cc1C(F)(F)F)NC(Cc1ccccc1)NS2(=O)=O` (stereo not given), the “viability change, negative = cytotoxic” value is reported as 4.77% [at 35.3 µM].
In the case of `c1ccc(SCCSc2ccccc2)cc1`, the “viability change, negative = cytotoxic” value is reported as 2.5%.
In the case of `CCCCC1CCCCC(=O)O1` (stereo not given), the “viability change, negative = cytotoxic” value is reported as -0.402%.
With `CC1=CC(=O)CCC1` the “viability change, negative = cytotoxic” value was -3.64%.
For `Cc1onc(-c2ccccc2)c1-c1ccc(S(N)(=O)=O)cc1`, the “viability change, negative = cytotoxic” value was 3.27% [at 35.3 µM].
For `O=C(O)CCNC(=O)c1ccc(N=Nc2ccc(O)c(C(=O)O)c2)cc1`, the “viability change, negative = cytotoxic” value was 5.28% [at 35.3 µM].
In the case of `CCCCCCCCCCCl`, the “viability change, negative = cytotoxic” value is reported as 2.62%.
With `C=C(C)C(=O)OCCC(C)OC(=O)C(=C)C` (stereo not given) the “viability change, negative = cytotoxic” value was -1.27%.
For `CCN(CC)S(=O)(=O)c1ccc(C(=O)O)cc1`, the “viability change, negative = cytotoxic” value was 2.31% [at 35.3 µM].
In the case of `Cc1cc(C)cc(OCC2CNC(=O)O2)c1` (stereo not given), the “viability change, negative = cytotoxic” value is reported as 5.47% [at 35.3 µM].
In the case of `CCn1c(=O)c2c(nc(/C=C/c3ccc(OC)c(OC)c3)n2C)n(CC)c1=O`, the “viability change, negative = cytotoxic” value is reported as -5.66% [at 35.3 µM].
For `CC(C)(O)c1ccccc1`, the “viability change, negative = cytotoxic” value was 1.98%.
For `OC1OC[C@@H](O)[C@H](O)[C@H]1O` (stereo not given in full), the “viability change, negative = cytotoxic” value was -3.27%.
In the case of `O=S(=O)(c1cccc2cnccc12)N1CCCNCC1`, the “viability change, negative = cytotoxic” value is reported as 3.06% [at 35.3 µM].
In the case of `Nc1cc(N)cc(C(=O)O)c1`, the “viability change, negative = cytotoxic” value is reported as -2.08%.
For `CCC(C(=O)NC(N)=O)c1ccccc1` (stereo not given), the “viability change, negative = cytotoxic” value was -5.03%.
For `O=C(O)/C=C/c1ccc(/C=C/C(=O)O)cc1`, the “viability change, negative = cytotoxic” value was 2.36% [at 35.3 µM].
In the case of `COC(=O)C1=C(C)NC(C)=C(C(=O)OCC(C)=O)C1c1ccccc1[N+](=O)[O-]` (stereo not given), the “viability change, negative = cytotoxic” value is reported as 0.816% [at 35.3 µM].
In the case of `CN(C)C(=O)Nc1ccccc1`, the “viability change, negative = cytotoxic” value is reported as -4.28%.
With `C[C@H](O)C(=O)Nc1c(I)c(C(=O)NC(CO)CO)c(I)c(C(=O)NC(CO)CO)c1I` the “viability change, negative = cytotoxic” value was 9.7% [at 35.3 µM].
With `CC(=O)CCc1ccc(O)cc1` the “viability change, negative = cytotoxic” value was 1.51%.
For `CC(C)(C)C(=O)/C=C/c1ccc(Cl)cc1`, the “viability change, negative = cytotoxic” value was 6%.
In the case of `CCCCCC[C@@H](CCC)C(=O)O`, the “viability change, negative = cytotoxic” value is reported as 1.19% [at 35.3 µM].
`NCC[C@H](O)C(=O)N[C@@H]1C[C@H](N)[C@@H](O[C@H]2O[C@H](CN)[C@@H](O)[C@H](O)[C@H]2O)[C@H](O)[C@H]1O[C@H]1O[C@H](CO)[C@@H](O)[C@H](N)[C@H]1O` gave a viability change, negative = cytotoxic of 8.93% [at 0.29 µM].
